Format in all cases: functional
The subject of assay [1] is Plasmodium falciparum. Nature of the assay: GSK_TCMDC: Inhibition of Plasmodium falciparum 3D7 in whole red blood cells, using parasite LDH activity as an index of growth. Test compounds present at 2uM.
The test system of assay [2] is Plasmodium falciparum. Description: GSK_TCMDC: Inhibition of Plasmodium falciparum Dd2 in whole red blood cells, using parasite LDH activity as an index of growth. Test compounds present at 2uM.
The subject of assay [3] is HepG2. Description: GSK_TCMDC: Percent inhibition of human HepG2 cell line. Test compounds present at 10uM.

Regarding `N#Cc1cncc(-c2nc3c(N4CCC(Cc5ccccc5)CC4)cccc3n2CCNCc2ccccc2)c1.O=C(O)C(F)(F)F`, the Inhibition in assay [1] is listed as 99%; in assay [2], 99%; in assay [3], 2%.

`O=C(NCc1cccc2ccccc12)c1ccc(CNC2CCN(Cc3ccccc3)CC2)cc1.O=C(O)C(F)(F)F`: the Inhibition in assay [1] is reported as 100%; in assay [2] it was 88%; in assay [3] it was 15%.

In the case of `CCN(CCS(C)(=O)=O)Cc1ccc(-c2ccc3ncnc(Nc4ccc(OCc5cccc(F)c5)c(Cl)c4)c3c2)o1.Cc1ccc(S(=O)(=O)O)cc1`, the Inhibition is reported as 100% in assay [1], 63% in assay [2] and 5% in assay [3].

Consider `CN(C)CCOc1cc(NC(=O)Nc2ccc(Oc3ccccc3)cc2)ccc1I.Cl`, for which the Inhibition stood at 89% in assay [1], 4% in assay [2] and 13% in assay [3].

In the case of `CC1(C)N=C(N)N=C(N)N1c1ccc(Cl)cc1.O=C(O)c1cc2ccccc2c(Cc2c(O)c(C(=O)O)cc3ccccc23)c1O`, the Inhibition in assay [1] was 95%; in assay [2], 4%; in assay [3], 42%.

Consider `Cc1cc(-c2ccc(NC(=O)N3CCc4cc(Br)c(N5CCN(C)CC5)cc43)cc2)ccc1C#N`, for which the Inhibition in assay [1] was 99%; in assay [2] it was 56%; in assay [3], 100%.

`Fc1ccc(CN2CCN(c3ncnc4cc(-c5ccccc5)sc34)CC2)cc1`: the Inhibition in assay [1] came out at 82%; in assay [2], 82%; in assay [3], 7%.

With `CN(Cc1cccc(O)c1)C1CCN(c2cc(NC(=O)c3ccc(F)cc3)ccn2)CC1.O=C(O)C(F)(F)F`, the Inhibition was 94% in assay [1], 9% in assay [2] and 24% in assay [3].

On to `O=C(NCCc1ccccc1)N(Cc1ccc(-c2cccc(CN3CCNCC3)c2)cc1)C1CCN(Cc2ccccc2)CC1.O=C(O)C(F)(F)F`, for which the results for the Inhibition in assay [1], in assay [2] and in assay [3] were 90%, 29% and 27%, respectively.

For the compound `COc1cc2ncnc(Nc3ccc(OCc4ccccc4Br)c(OC)c3)c2cc1OC.Cl`, the Inhibition in assay [1] is on record as 100%; in assay [2], 62%; in assay [3], 11%.

For the compound `COc1ccc(-c2ccc(NC(=O)c3ccc(C#N)cc3)cc2)cc1CN1CCCN(C)CC1.O=C(O)C(F)(F)F`, the Inhibition in assay [1] was determined as 99%; in assay [2], 75%; in assay [3], 27%.

As for `CCOC(=O)CCCOc1c(OC)cc(Cc2cnc(N)nc2N)cc1OC`, the values for the Inhibition in assay [1], in assay [2] and in assay [3] were 96%, 7% and 10%, respectively.

Regarding `O=C(Nc1cn(-c2ccc(OCc3cccc(F)c3)c(Cl)c2)c2ncncc12)c1ccncc1`, the Inhibition in assay [1] worked out at 100%; in assay [2], 81%; in assay [3], 13%.

In the case of `O=C(NCc1ccc(F)cc1)Nc1cccc(-c2ccc(-c3nc4cc(F)ccc4[nH]3)cc2)c1`, the Inhibition in assay [1] worked out at 100%; in assay [2], 96%; in assay [3] it was 7%.

As to `Cc1ccccc1C1CCN(c2ncc(C(=O)Nc3ccccc3)cc2Cl)CC1.O=C(O)C(F)(F)F`, the Inhibition is listed as 83% in assay [1], 83% in assay [2] and 29% in assay [3].

As for `COc1cc(C(=O)NC2CC(C)(C)N(C)C(C)(C)C2)ccc1-c1nc2cc(Cl)c(Cl)cc2[nH]1`, the Inhibition in assay [1] was 100%; in assay [2] it was 99%; in assay [3], 69%.

As for `O=C(c1cnn(-c2ccccc2)c1C(F)(F)F)N1CCN(c2ccnc3cc(Cl)ccc23)CC1`, the Inhibition was determined as 89% in assay [1], 94% in assay [2] and 34% in assay [3].

As for `CO/C(=C\C=C\c1cc2cc(Cl)c(Cl)cc2[nH]1)C(=O)NCCCN1CCN(c2cccc(Cl)c2)CC1`, the values for the Inhibition in assay [1], in assay [2] and in assay [3] were 100%, 77% and 58%, respectively.

`O=C(Nc1cccc(CN2CCCN(Cc3ccsc3)CC2)c1)c1ccc(Cl)c(Cl)c1.O=C(O)C(F)(F)F`: the values for the Inhibition in assay [1], in assay [2] and in assay [3] were 98%, 20% and 36%, respectively.

Turning to `COc1ccc(S(=O)(=O)N2CCCC(C)C2)cc1N1CCN(C(=O)c2ccc([N+](=O)[O-])o2)CC1` (configuration not stated), the Inhibition is 94% in assay [1], 4% in assay [2] and 0% in assay [3].

As for `CCN(CC)CCN(CCN(CC)CC)c1ccc2c(c1)Sc1c(Cl)ccc(Cl)c1S2.Cl`, the Inhibition in assay [1] was 98%; in assay [2], 94%; in assay [3] it was 31%.

`COc1ccccc1CCNc1nc(C)cc(N[C@@H](CC(C)C)C(=O)NCc2cccc(F)c2)n1.O=C(O)C(F)(F)F`: the values for the Inhibition in assay [1], in assay [2] and in assay [3] were 94%, 79% and 20%, respectively.

Consider `CC(C)(C)c1ccc(NC(=O)c2ccc(CN3CCCN(Cc4cccc(F)c4)CC3)cc2)cc1.O=C(O)C(F)(F)F`, for which the Inhibition was determined as 90% in assay [1], 8% in assay [2] and 51% in assay [3].

Consider `CCN(CC)CCN(Cc1ccc(-c2ccc(C(F)(F)F)cc2)cc1)C(=O)Cn1c(/C=C/c2ccco2)nc(=O)c2ccccc21.O=C(O)C(O)C(O)C(=O)O`, for which the figures for the Inhibition in assay [1], in assay [2] and in assay [3] were 94%, 86% and 28%, respectively.

In the case of `COc1ccc(CN2CCCN(Cc3cccc(NC(=O)c4cc5ccccc5s4)c3)CC2)cc1.O=C(O)C(F)(F)F`, the Inhibition in assay [1] worked out at 94%; in assay [2] it was 32%; in assay [3], 32%.

Turning to `CC(CC(=O)NCC1(c2ccc(F)cc2Cl)CCOCC1)C(=O)c1ccc(Cl)cc1` (configuration not stated), the Inhibition came out at 99% in assay [1], 91% in assay [2] and 6% in assay [3].

Take `COc1ccc2c(c1)Nc1ccc(Cl)cc1C2N.O=S(=O)(O)O` (configuration not stated): the Inhibition in assay [1] was determined as 100%; in assay [2] it was 99%; in assay [3], 16%.

Consider `COCCCNC(=O)c1ccc(O)c(-c2cc(Cl)cc(Cl)c2)c1`, for which the figures for the Inhibition in assay [1], in assay [2] and in assay [3] were 94%, 34% and 22%, respectively.

Regarding `Cn1c(NC(=O)CCCCCNC(=O)c2ccc(O)c(-c3ccc(Cl)c(Cl)c3)c2)nc2ccccc21`, the values for the Inhibition in assay [1], in assay [2] and in assay [3] were 100%, 55% and 0%, respectively.

The values are drawn from ChEMBL document CHEMBL1157539, “Thousands of chemical starting points for antimalarial lead identification” (Nature, 2010).
